This is part of a sample that, as a whole, favours compounds with a hit. Of some 83,000 tested, about 20% had one in any assay.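 Results are percent growth after 48 hours of single-concentration exposure. 100 means growth as in untreated cells, lower positive values show inhibition; negative values down to -100 show cell death.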 Unmarked numbers belong to inactive results. Rule for the calls: active = growth percent below 10; inactive = the rest.

For one assay, the system named is EKVX NSCLC. Nature of the assay: NCI-60 one-dose screen, 48 h (100 = growth as untreated, 0 = no growth, -100 = all killed). Conditions: 10 µM unless noted.
For the compound `Nc1ccccc1SC1CC(=O)N(c2ccc(Cl)c(Cl)c2)C1=O` (centres undefined), the growth was 86.4%.

As to `CCCCCCCCNC(=O)C(C)C`, the growth is 99.9%.

In the case of `C=CCC(OC(C)=O)c1ccc(C(C)C)cc1` (centres undefined), the growth is 113%.

With `CC(=O)c1cc(O)ccc1O`, the growth is 112%.

Take `CCOc1ccc(C(=O)NCC(C)C)cc1`: the growth is 106%.

`CC(=O)Nc1ncc(S(=O)(=O)c2ccc([N+](=O)[O-])cc2)s1`: the growth was 114%.

As for `C=CCC(OC(C)=O)c1ccc(OC)c(OC)c1` (centres undefined), the growth was 107%.

`O=C(O)Cc1ccc(Cl)cc1`: the growth was 79.2%.

Take `CC(C)(CC(=O)O)CC(=O)O`: the growth was 97.4%.

As to `CCOC(=O)C(C#N)=C1CCN(C)CC1`, the growth was 112%.

As for `COC1OC(COC(C)=O)C(OC(C)=O)C(OC(C)=O)C1OC(C)=O` (centres undefined), the growth was 93%.

The subject of the next assay is SN12C renal. Described as above. The conditions noted are these: 10 µM unless noted.
For `O=C(CCl)Oc1ccc([N+](=O)[O-])cc1`, the growth was 116%.

Take `Clc1cccc(Cl)c1CSc1nc2ccccc2n2cccc12`: the growth is 102%.

Regarding `COc1cc(OC)c(NC(=O)C(Sc2nc(C)cc(C)c2C#N)c2ccccc2)cc1Cl` (centres undefined), the growth was 98.5%.

Turning to `COc1ccc(/C=N/NC(=O)COCC(=O)N/N=C/c2ccc(OC)cc2)cc1`, the growth is 99%.

Consider `Nc1ccccc1SC1CC(=O)N(c2ccc(Cl)c(Cl)c2)C1=O` (centres undefined), for which the growth was 115%.

For the compound `CC(C)c1ccccc1NC(=O)N1CCC(C(C)C)CC1`, the growth was 106%.

In the case of `FC(F)(F)c1cc(NC2=NCCN=C(Nc3cc(C(F)(F)F)cc(C(F)(F)F)c3)SS2)cc(C(F)(F)F)c1`, the growth was 47.2%.

`CC(CCC#N)(CCC#N)C(=O)c1ccccc1`: the growth was 102%.

As for `CCCCCCCCCCCCCCCCCC(=O)NCCNC(=O)CCCCCCCCCCCCCCCCC`, the growth is 97.2%.

With `C=CCC(OC(C)=O)c1ccc(C(C)C)cc1` (centres undefined), the growth was 104%.

For `CCCNS(=O)(=O)c1ccc(Cl)cc1`, the growth is 103%.

With `S=c1nc(-c2ccccn2)c(-c2ccccn2)n[nH]1`, the growth was 118%.

Consider `O=C(O)c1cccc(-n2ncc(Cl)c(Cl)c2=O)c1`, for which the growth is 100%.

As to `Cn1/c(=N\N=C\c2ccccc2OCCO)sc2ccccc21`, the growth was 102%.

Take `Clc1ccc(-c2noc(/C=C\c3ccccc3)n2)cc1`: the growth was 105%.

Turning to `CC(=O)Nc1ncc(S(=O)(=O)c2ccc([N+](=O)[O-])cc2)s1`, the growth is 104%.

As for `CC(=O)NCNC(C)=O`, the growth was 109%.

Consider `CCOC(=O)c1ccc(C(C)(C)C)cc1`, for which the growth was 107%.

Turning to `NC(=S)N/N=C/c1ccc(Cl)cc1`, the growth is 128%.

In the case of `C=CCC(OC(C)=O)c1ccc(OC)c(OC)c1` (centres undefined), the growth is 102%.

For `Oc1ccc(N=Cc2ccc(OCc3ccccc3)cc2)cc1`, the growth is 101%.

For the compound `COc1nc(Nc2cccc(C(F)(F)F)c2)nc(OC)n1`, the growth was 102%.

Regarding `C=C1SC(=Nc2c(C)cccc2C)N(c2nc(Cl)nc(Cl)n2)C12CCCCC2`, the growth was 107%.

For the compound `O=C(CCl)Nc1ccccc1SCc1cc(Cl)cc2c1OCOC2`, the growth was 91.3%.

As to `Cc1c(-c2ccc(C3CCCCC3)cc2)nc2ccc(F)cc2c1C(=O)O`, the growth is 45.2%.

Consider `CCCC(=O)CC(=O)c1ccccc1`, for which the growth is 96.3%.

Turning to `CCOC(=O)C(C#N)=C1CCN(C)CC1`, the growth is 97%.

Turning to `O=C1NC(=O)C(c2ccccc2)O1` (centres undefined), the growth was 103%.

For `COC1OC(COC(C)=O)C(OC(C)=O)C(OC(C)=O)C1OC(C)=O` (centres undefined), the growth was 101%.

As for `C#CCSc1nnnn1-c1ccccc1`, the growth is 88%.

Another assay concerns UO-31 renal. The description is as above. Conditions: 10 µM unless noted.
`O=C(CCl)Oc1ccc([N+](=O)[O-])cc1`: the growth was 60.8%.

Turning to `Clc1cccc(Cl)c1CSc1nc2ccccc2n2cccc12`, the growth was 71.8%.

Regarding `Cc1cccnc1NC1OC(=O)c2ccccc21` (centres undefined), the growth was 85.8%.

Turning to `COc1cc(OC)c(NC(=O)C(Sc2nc(C)cc(C)c2C#N)c2ccccc2)cc1Cl` (centres undefined), the growth was 102%.

In the case of `COc1ccc(/C=N/NC(=O)COCC(=O)N/N=C/c2ccc(OC)cc2)cc1`, the growth is 92.5%.

Regarding `Nc1ccccc1SC1CC(=O)N(c2ccc(Cl)c(Cl)c2)C1=O` (centres undefined), the growth is 72.6%.

With `CC(C)c1ccccc1NC(=O)N1CCC(C(C)C)CC1`, the growth was 85.6%.

Regarding `FC(F)(F)c1cc(NC2=NCCN=C(Nc3cc(C(F)(F)F)cc(C(F)(F)F)c3)SS2)cc(C(F)(F)F)c1`, the growth was 35.1%.

Regarding `CC(CCC#N)(CCC#N)C(=O)c1ccccc1`, the growth is 77.1%.

With `CCCCCCCCNC(=O)C(C)C`, the growth was 99.1%.

With `CCCCCCCCCCCCCCCCCC(=O)NCCNC(=O)CCCCCCCCCCCCCCCCC`, the growth was 49%.

`C=CCC(OC(C)=O)c1ccc(C(C)C)cc1` (centres undefined): the growth was 84.9%.

For `CC(=O)c1cc(O)ccc1O`, the growth is 88.9%.

Take `CCCNS(=O)(=O)c1ccc(Cl)cc1`: the growth was 89.9%.

As for `S=c1nc(-c2ccccn2)c(-c2ccccn2)n[nH]1`, the growth was 81.1%.

Take `CCOc1ccc(C(=O)NCC(C)C)cc1`: the growth is 93.5%.

For the compound `O=C(O)c1cccc(-n2ncc(Cl)c(Cl)c2=O)c1`, the growth is 107%.

As for `Cn1/c(=N\N=C\c2ccccc2OCCO)sc2ccccc21`, the growth is 57.2%.

`Clc1ccc(-c2noc(/C=C\c3ccccc3)n2)cc1`: the growth is 83.5%.

For `CC(=O)Nc1ncc(S(=O)(=O)c2ccc([N+](=O)[O-])cc2)s1`, the growth is 79.4%.

For the compound `CC(=O)NCNC(C)=O`, the growth is 105%.

On to `CCOC(=O)c1ccc(C(C)(C)C)cc1`, for which the growth was 89.8%.

Turning to `NC(=S)N/N=C/c1ccc(Cl)cc1`, the growth was 94.8%.

In the case of `Cc1ccc(NC(=O)c2ccccc2Cl)cc1`, the growth was 97%.

Take `C=CCC(OC(C)=O)c1ccc(OC)c(OC)c1` (centres undefined): the growth is 90.4%.

As for `Oc1ccc(N=Cc2ccc(OCc3ccccc3)cc2)cc1`, the growth was 79.9%.

Regarding `COc1nc(Nc2cccc(C(F)(F)F)c2)nc(OC)n1`, the growth is 84.3%.

In the case of `C=C1SC(=Nc2c(C)cccc2C)N(c2nc(Cl)nc(Cl)n2)C12CCCCC2`, the growth is 75.6%.

Turning to `O=C(CCl)Nc1ccccc1SCc1cc(Cl)cc2c1OCOC2`, the growth was 75.7%.

With `Cc1c(-c2ccc(C3CCCCC3)cc2)nc2ccc(F)cc2c1C(=O)O`, the growth was 34.3%.

Regarding `C[n+]1cc2cc3c(cc2c2ccccc21)OCO3`, the growth was 72%.

For the compound `CCCC(=O)CC(=O)c1ccccc1`, the growth is 90.8%.

For the compound `O=C(O)Cc1ccc(Cl)cc1`, the growth is 99.4%.

On to `CC(C)(CC(=O)O)CC(=O)O`, for which the growth was 94%.

As for `CCOC(=O)C(C#N)=C1CCN(C)CC1`, the growth was 87.5%.

With `O=C1NC(=O)C(c2ccccc2)O1` (centres undefined), the growth was 87.6%.

Take `COC1OC(COC(C)=O)C(OC(C)=O)C(OC(C)=O)C1OC(C)=O` (centres undefined): the growth was 99.3%.

On to `C#CCSc1nnnn1-c1ccccc1`, for which the growth was 91.1%.

(Values after PubChem BioAssay (NCI).)
